LGR2 inh: inhibitors of bursicon-induced LGR2 CRE-luciferase signal, primary screen, cell-based, HEK293, CRE-luciferase reporter, bursicon stimulation. Drosophila bursicon receptor LGR2 (rickets). bursicon-stimulated, 4 h. inhibition, % at 9.99 µM. 0.35% of 380,000 active. AID 720647, 2013;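 active means drop in luminescence signal, shown as inhibition above about 50% in the replicate tests, limit read from the data, passing the limit was not always enough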;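 further: agonist challenge used bursicon conditioned medium at about half maximal strength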
F508del corr: F508del CFTR correction, initial screen, CFBE line, single point | CFBE cells, YFP halide quenching; stimulated with forskolin plus potentiator P3; % fluorescence drop versus neutral controls | activity (quench increase), % at 7.58 µM | 0.36% of 350,000 active;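 active means mean added fluorescence quench of at least 8% versus neutral control, with both replicates also reaching 8%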;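 further: cells transiently co-express mutant CFTR-F508del with the halide-sensitive YFP; corrector assay measuring rescue of mutant channel to the surface after 24 h compound exposure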
EWS-Fli inh: EWS/Fli-driven NR0B1 reporter inhibitors, primary screen, A673 cells, NR0B1 luciferase, luminescence, MLPCN library | viability-normalised | inhibition, % at 12.6 µM | 0.67% of 350,000 active;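 active means mean inhibition of at least 50% after viability correction, with every replicate also passing that limit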;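 further: firefly luciferase signal divided by Alamar Blue viability fluorescence both relative to DMSO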
PAX8 reporter: inhibitors of PAX8-driven TPO luciferase reporter, primary screen, RMG-I cells, single concentration; SteadyGlo, 24 h; inhibition, % at 12.6 µM; 1.2% of 360,000 active; AID 652154, 2013;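 active means mean replicate inhibition at least 60% with every replicate also reaching 60%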;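 further: luciferase light reporting Pax8 driven TPO promoter activity; plate controls were median of neutral control wells for no effect and mitoxantrone controls for full effect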
* marks the source's active call; other numbers are inactive results; ? = inconclusive; / = no result shown; ! = repeats disagree. Hits are enriched below; roughly 1.8% of the tested compounds scored in any of these assays.

SMILES	LGR2 inh	F508del corr	EWS-Fli inh	PAX8 reporter
Cc1ccccc1/C=N/NC(=O)Cn1nnc(N)n1	-3	-1	-5	65*
Cn1cnc([N+](=O)[O-])c1S(=O)(=O)Oc1ccccc1	17	2	26	90*
CCN(CC)C(=O)CSc1nnc2sc3ccccc3n12	1	-1	-7	/
O=C(N/N=C/c1cccs1)c1cncc(Br)c1	-7	/	-5	-7
CC(C)NC(=O)N1Cc2cc(C(=O)NCC(F)(F)F)nc(-c3cccc(-c4cc5ccccc5o4)c3)c2[C@H]1CCO	-17	-3	/	85*
O=C(N/N=C/c1cccnc1)c1cc(-c2ccc(Cl)cc2)nc2ccccc12	-13	6	12	24
CC(C)c1ccc(-c2nc3ccccc3s2)cc1	100*	-1	89*	88*
C[C@@H]1CCCCO[C@H](CN(C)S(=O)(=O)c2ccc(Cl)cc2)[C@H](C)CN([C@H](C)CO)C(=O)c2cc(NS(=O)(=O)c3cccs3)ccc2O1	20	-6	20	20
O=C(Nc1ccc(N2CCN(Cc3ccccc3F)CC2)cc1)c1ccc([N+](=O)[O-])o1	13	-1	52*	/
O=C(C[C@H]1C[C@H]2c3cc(NC(=O)C4CCOCC4)ccc3O[C@H]2[C@H](CO)O1)NCc1cccc(F)c1	-11	-3	-1	-1
O=C(COC(=O)Cc1ccsc1)Nc1cccc(F)c1	12	16*	0	-9
COc1ccc(-n2ncc3c(N4CCC(C)CC4)ncnc32)cc1	?	-1	48	-20
O=C(C[C@@H]1CC[C@H]2[C@@H](COC[C@H](O)CN2C(=O)c2ccccc2F)O1)NCc1ccccc1	-7	0	-6	12
CCS(=O)(=O)c1ncc(Cl)c(C(=O)Nc2ccc(S(=O)(=O)N(C)c3ccccc3)cc2)n1	9	-2	/	110*
O=C(C1CCN(S(=O)(=O)c2cccnc2)CC1)N1CCN(c2ccc(Cl)cc2)CC1	11	5	6	67*
CO[C@@H]1CN(C)C(=O)c2ccc(NC(C)=O)cc2OC[C@H](C)N(C(=O)c2ccccn2)C[C@H]1C	5	2	4	-15
COc1ccc(S(=O)(=O)N2c3ccccc3OCC2C)cc1 (configuration not stated)	-2	-3	74*	52
Cc1ccc(C(=O)C2CCN(C(=S)NCC3CCCO3)CC2)cc1 (configuration not stated)	-1	-1	0	6
Cc1noc(C)c1S(=O)(=O)N(C)C[C@H]1OCCCC[C@@H](C)Oc2ccc(NC(=O)Nc3ccc(F)cc3)cc2C(=O)N([C@@H](C)CO)C[C@H]1C	9	1	0	27
COc1cc(C(=O)N2CCN(c3cccc(C)c3C)CC2)cc(OC)c1OC	6	7	61*	52
O=C(NCc1ccco1)C1CCN(c2ccc(S(=O)(=O)N3CCOCC3)cc2[N+](=O)[O-])CC1	11	0	11	10
C[C@H]1CN([C@@H](C)CO)C(=O)c2cccc(NS(=O)(=O)c3ccc(F)cc3)c2O[C@@H]1CN(C)C(=O)Nc1ccc(C(F)(F)F)cc1	13	-1	-2	/
COc1ccc(O)c(/C=N/NC(=O)c2ccc(N3CCCC3=O)cc2)c1	2	8.0*	-1	106*
COc1ccccc1C(=O)Nc1nc2ccccc2s1	105*	1	93*	101*
N#CC(C#N)=C1C=CC=CN1/C(=C\c1ccco1)C(=O)c1ccccc1	100*	-10	78*	122*
SMILES	LGR2 inh	F508del corr	EWS-Fli inh	PAX8 reporter
COc1ccc(CCNC(=O)Nc2ccc3c(c2)c(=O)n(C)n3Cc2ccc(F)cc2)cc1OC	-23	0	-3	5
COc1ccccc1N1CCN(C2=Nc3cccc4cccc2c34)CC1	-40	/	-103	-123
O=C(O)/C=C/C(=O)NCc1ccccc1	3	1	-1	82*
O=C(N/N=C/c1ccccc1)c1n[nH]c2c1CCCC2	31	2	-13	-15
O=C(CNS(=O)(=O)c1c(Cl)cccc1Cl)OCC(=O)c1ccc[nH]1	-4	-1	-3	75*
Cc1nnc(CN(C)C(=O)CC2C(=O)NCCN2Cc2ccccc2C)o1 (configuration not stated)	9	2	2	7
COc1ccc(NC(=O)C(=O)NCCC2CCCCN2S(=O)(=O)c2ccccc2)cc1 (configuration not stated)	-1	4	52*	41
Cc1ccc(Cl)cc1NC(=S)N/N=C/c1cccc2ccccc12	0	?	53*	15
CCCc1nc2c(sc3nc4c(cc32)COC(C)(C)C4)c(=O)n1Cc1ccco1	3	/	/	/
CC(C)CCNC(=O)C(=O)Nc1ccc2c(c1)N(S(=O)(=O)c1cccs1)CCC2	-21	12*	35	9
Cn1c(=O)n(CC(N)=O)c(=O)c2c1nc1n2CCCN1Cc1ccccc1	-8	1	7	-1
C[C@@H]1CN([C@H](C)CO)C(=O)c2cccc(NS(=O)(=O)c3ccc(Cl)cc3)c2O[C@H]1CN(C)Cc1ccc(C(=O)Nc2ccccc2N)cc1	-13	1	35	-10
CCOc1ccccc1CNS(=O)(=O)c1ccc(-c2cnc(C3CC3)o2)cc1	-3	6	59*	36
C[C@H](CO)N1C[C@H](C)[C@H](CN(C)C(=O)Cc2ccncc2)Oc2cc(C3=CCCC3)ccc2S1(=O)=O	-7	-1	-2	-16
CN(C)/C=C1\C=C2C(=O)c3ccccc3N2C1=O	-2	32*	16	21
COc1ccc(NC(=O)N(C)C[C@H]2OCCCC[C@H](C)Oc3ccc(NC(=O)NC4CCCCC4)cc3C(=O)N([C@H](C)CO)C[C@H]2C)cc1	17	1	1	-16
COc1ccc(NS(=O)(=O)N2CCCCC2)cc1	11	0	-6	-12
Cc1cc(C)c2nc(NNC(=O)c3ccc(S(=O)(=O)N4CCc5ccccc5C4)cc3)sc2c1	/	5	7	62*
O=C(c1ccc(-c2cccc(C(F)(F)F)c2)o1)N1CCN(c2ccccc2)CC1	-5	3	-5	1
Cc1cc(NC(=O)CSc2ccc3ccccc3c2)no1	-4	/	/	/
C[C@H](CO)N1C[C@H](C)[C@H](CN(C)S(=O)(=O)c2ccc(Cl)cc2)OCCCC[C@H](C)Oc2ccc(N(C)C)cc2C1=O	2	2	-5	54
CCCN(C)C[C@H]1OCCCC[C@H](C)Oc2ccc(NS(=O)(=O)c3ccc(F)cc3)cc2C(=O)N([C@@H](C)CO)C[C@@H]1C	1	1	-2	69*
O=c1c2ccccc2oc2cc(-c3ccc4[nH]ccc4c3)ccc12	/	10*	22	-125

High-throughput results: PubChem, Broad Institute
